# Screening data (PubChem)
# A selection: hits, their analogues and other compounds. The true share with any hit is near 1.4%.
# HePTP inh: inhibitors of human HePTP phosphatase, primary screen, biochemical, absorbance, leukemia target; Tyrosine-protein phosphatase non-receptor type 7 (Homo sapiens), P35236; recombinant HePTP phosphatase activity, OD absorbance; inhibition, % at 20 µM; 110,000 tested, 0.64% active; in the data active means inhibition above about 50%
# PLAP activator: PLAP enzyme activators, biochemical, luminescence, HTS | 96,000 tested, 1.2% active | activation fold at 20 µM | purified PLAP enzyme, luminescent substrate read-out; stronger effect = higher value | Alkaline phosphatase, placental type (Homo sapiens), P05187; in the data active means activation fold above about 2
# BAP1 inh: inhibitors of BAP1 deubiquitinase, primary screen, biochemical, Ub-AMC fluorescence, kinetic | recombinant BAP1, Ub-AMC hydrolysis fluorescence kinetic; stronger effect = lower value | calls only at 20 µM | 72,000 tested, 0.48% active;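 active means activity remaining at or below 50% of control, provided the compound also passes the data quality filters; inactive means the rest, including low values that fail the filters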
# DUSP1 inh: MKP-1 phosphatase inhibitors, primary screen, biochemical, in vitro. inhibition, %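 (compounds tested at a single concentration somewhere between 10 and 100 µM)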. 65,000 tested, 0.15% active. recombinant MKP-1, OMFP hydrolysis fluorescence;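 active means inhibition above about 50%, limit read from the data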
# Target sequence (P28562 whole entry, looked up): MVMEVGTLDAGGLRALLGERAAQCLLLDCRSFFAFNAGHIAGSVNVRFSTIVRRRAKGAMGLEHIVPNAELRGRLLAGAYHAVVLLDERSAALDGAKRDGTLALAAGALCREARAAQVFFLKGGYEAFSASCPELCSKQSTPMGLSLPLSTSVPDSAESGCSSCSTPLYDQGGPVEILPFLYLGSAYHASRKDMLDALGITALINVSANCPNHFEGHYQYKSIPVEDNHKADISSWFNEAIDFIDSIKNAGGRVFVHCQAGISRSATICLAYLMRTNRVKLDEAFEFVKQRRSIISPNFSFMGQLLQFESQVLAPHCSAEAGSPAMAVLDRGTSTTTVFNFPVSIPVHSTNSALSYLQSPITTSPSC
# Cdc25B inh: inhibitors of Cdc25B phosphatase catalytic domain, primary screen, biochemical, OMFP fluorescence; M-phase inducer phosphatase 2 (Homo sapiens), P30305; recombinant Cdc25B, OMFP fluorescence Ex485/Em525; inhibition, %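 (compounds tested at 10 µM final in the well)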; 65,000 tested, 0.1% active; in the data active means inhibition above about 50%
# BAP1 inh confirm: BAP1 deubiquitinase inhibitors, hit retest, confirmation, orthogonal assay, biochemical, Ub-ethyl ester substrate, HPLC readout | 310 tested, 8% active | % of control activity, % at 20 µM | purified BAP1, Ub-ethyl ester hydrolysis; stronger effect = lower value | shares compounds with BAP1 inh;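 active means percent of control activity at or below 60%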
# Numbers stand for hits; . = inactive; / = no result given; + = active, no number.
SMILES,HePTP inh,PLAP activator,BAP1 inh,DUSP1 inh,Cdc25B inh,BAP1 inh confirm
N#Cc1c(NC(=O)CN2CCN(S(=O)(=O)c3ccc4c(c3)OCCO4)CC2)sc2c1CCC2,.,.,+,.,.,.
CC(=O)NC(c1ccccc1)C1C(=O)N(c2ccccc2)N=C1C (stereo unspecified),.,/,/,/,/,/
COc1ccccc1OCCCOc1ccccc1OC,.,/,/,/,/,/
Cc1cc(OCc2ccc(F)cc2)nc(-c2ccccc2O)n1,.,.,+,.,.,.
COc1ccc2c(c1)c1nc(SCC(C)C)n(CCO)c(=O)c1n2C,.,.,+,.,.,.
Cc1cc(C)cc(OCc2nnc(SCC(=O)N3CCN(c4ccccc4)CC3)o2)c1,.,.,+,.,.,.
O=C(NCCCNC(=O)Nc1ccccc1)Nc1ccccc1,.,/,/,/,/,/
Oc1ccc2ccccc2c1/C=N/Nc1nnc(-c2ccccc2)c(-c2ccccc2)n1,.,/,/,/,/,/
O=C(CSc1nnc(-c2c[nH]c3ccccc23)o1)N1c2ccccc2CCc2ccccc21,.,.,+,.,.,.
CCOC(=O)C1=C(C)N=c2s/c(=C/c3ccco3)c(=O)n2C1c1cccc(OC)c1 (stereo unspecified),.,.,+,.,.,.
COc1ccccc1N1CCN(c2nc3ccccc3nc2C(C#N)C(=O)OC(C)C)CC1 (stereo unspecified),.,.,+,.,.,.
O=C(CSc1nc2ccccc2[nH]1)Nc1ccc(F)c(Cl)c1,.,/,/,/,/,/
O=C(CSc1nnc(-c2cc3ccccc3cc2O)n1Cc1ccco1)c1ccc(F)cc1,.,.,+,.,.,.
NC1=CC(=O)c2cccc3cccc1c23,.,.,+,.,.,.
CCOC(=O)C1=C(C)NC(C)=C(C(=O)OCC)C1c1ccccc1Cl,/,/,.,/,/,/
COc1ccccc1C(c1nnnn1CCc1ccccc1)N1CCN(c2ccccc2)CC1 (stereo unspecified),.,.,+,.,.,.
COc1ccc(NC(=S)NC(NC(=O)c2cccc([N+](=O)[O-])c2)C(Cl)(Cl)Cl)cc1 (stereo unspecified),.,/,/,/,/,/
CCCCNC(=O)c1cc2c(-c3ccc(Cl)cc3)nn(C)c2s1,.,.,+,.,.,.
CCc1ccc(N/C(SCc2cccc(F)c2)=C(/C#N)C(=O)NCc2ccco2)cc1,.,.,+,.,.,.
C=CCn1c(SCCCCCC)nc(O)cc1=O,/,.,+,.,.,.
CCOC(=O)Cn1nnnc1CN(Cc1ccc(OC)cc1)Cc1cc2cc(CC)ccc2[nH]c1=O,.,.,+,.,.,.
COCCn1nnnc1C(c1cc2cc(C)ccc2[nH]c1=O)N1CCCCCC1 (stereo unspecified),.,.,.,.,.,/
Cc1cc(NC(=O)c2cn(C3CCCCC3)c(=O)c3c2c2ccccc2n3C)no1,.,.,+,.,.,.
C=CCNC(=O)C(=O)Nc1cc(C)cc(C)c1,.,/,/,/,/,/
O=C(NC1(C(F)(F)F)NC(=O)N(Cc2ccccc2)C1=O)c1cccnc1 (stereo unspecified),/,.,/,/,/,/
SMILES,HePTP inh,PLAP activator,BAP1 inh,DUSP1 inh,Cdc25B inh,BAP1 inh confirm
Cc1ccc(-c2nc3s/c(=C\c4ccco4)c(=O)n3n2)cc1,.,.,+,.,.,55
O=C(O)c1ccc(N2C(=O)CC(N3CCC(C(=O)O)CC3)C2=O)cc1 (stereo unspecified),.,/,/,/,/,/
Cc1ccc(N/C(SCc2ccccc2C)=C(/C#N)C(=O)NCc2ccco2)cc1C,/,.,/,/,/,/
COc1ccc(Cn2nnnc2C(c2ccccn2)N2CCN(c3cc(Cl)ccc3C)CC2)cc1 (stereo unspecified),.,.,+,.,.,.
O=C(CCSc1nnc2scc(-c3ccccc3)n12)Nc1nc(-c2ccccc2)ns1,.,.,+,.,.,.
Cc1ccc(/C(O)=C2/C(=O)C(=O)N(CCCCCC(=O)O)C2c2ccc(F)cc2)cc1 (stereo unspecified),.,/,/,/,/,/
Cc1cccc(C(=O)Nc2cc(C(F)(F)F)cc(C(F)(F)F)c2)c1,.,/,/,/,/,/
CCOC(=O)C1=C(C)N=c2s/c(=C\c3ccco3)c(=O)n2C1c1ccccc1 (stereo unspecified),.,/,/,/,/,/
Cc1ccc2oc(-c3ccc(NC(=O)c4ccc(C(C)(C)C)cc4)cc3O)nc2c1,.,/,/,/,/,/
Cc1nonc1C(=O)N/N=C/c1ccc2c(c1)OCO2,.,/,/,/,/,/
O=C(Nc1ccc2c(c1)OCCOCCOCCOCCO2)Nc1ccc2c(c1)OCCOCCOCCOCCO2,/,/,.,/,/,/
C#CCOc1c(Cl)cc(/C=C2\C(=O)NC(=O)N(c3ccc(C)cc3)C2=O)cc1OCC,.,/,/,/,/,/
CC(=O)OC1c2c(ccc3ccc(=O)oc23)OC(C)(C)C1OC(=O)CC(C)C (stereo unspecified),.,.,+,.,.,.
O=C(O)c1ccc2c(c1)C1C=CCC1C(C(=O)O)N2 (stereo unspecified),/,/,.,/,/,/
O=c1cc(-c2ccc(Cl)c(Cl)c2)[nH][nH]1,.,.,.,.,.,/
CCOC(=O)C1CCCN(c2ccc(NC(=O)c3snc4c(=O)[nH]cnc34)cc2)C1 (stereo unspecified),.,.,+,.,.,.
O=S(=O)(c1ccc2c(c1)oc1ccccc12)N1CCOCC1,.,.,+,.,.,.
Cc1ccccc1N1CCN(c2ncnc3c2cnn3Cc2ccc(Cl)cc2)CC1,.,.,+,.,.,.
O=C(Nc1ccccn1)c1ccc(CN(c2ccccc2)S(=O)(=O)c2ccccc2)cc1,.,/,/,/,/,/
Cc1ccc2[nH]c(=O)c(C(c3nnnn3CCc3ccccc3)N3CCOCC3)cc2c1 (stereo unspecified),.,.,+,.,.,.
Cc1ccc2cc(CN(Cc3ccc4c(c3)OCO4)Cc3nnnn3Cc3ccco3)c(=O)[nH]c2c1C,.,.,+,.,.,.
Cc1cccc(OCC(=O)Nc2ccc(N3CCN(S(C)(=O)=O)CC3)cc2)c1C,.,.,+,.,.,.
CCOc1ccc(N2C(=O)CC(N3CCN(c4cccc(Cl)c4)CC3)C2=O)cc1 (stereo unspecified),.,/,/,/,/,/
c1ccc(-c2nnc3sc(-c4csc5c4CCCC5)nn23)cc1,.,.,+,.,.,59
COc1ccccc1NC(=O)Nc1c(C)n(C)n(-c2ccccc2)c1=O,.,.,+,.,.,.
CCOC(=O)c1[nH]c(CSc2nnc(-c3ccc(OC)cc3)o2)c(C(=O)OCC)c1C,.,.,+,.,.,.
CCOC(=O)COc1nc(C)c(Br)c(OC)n1,.,.,+,.,.,.
COc1ccc(C(=O)NNC(=O)CSc2nnc(COc3ccc4ccccc4c3)n2C)cc1,/,.,/,/,/,/
COC(=O)CSc1nc2ccc(NC(=O)CSc3nnnn3Cc3ccccc3)cc2s1,.,.,+,.,.,.
